# Test results taken from PubChem BioAssay AID1740 (National Center for Advancing Translational Sciences (NCATS), 2009).
# Inconclusive results are not listed. Activity calls are given as the source filed them. Calls follow the shape of the dose curve; as a rule, active = well fitted activation curve with a large enough effect; inconclusive = small, poorly fitted or top-dose-only effect; inactive = no such curve, though single readings can be large or run the other way.
# Experiment: Confirmation Concentration-Response Assay for Enhancers of SMN2 Splice Variant Expression
# Conditions: HEK293 SMN2-exon7-luciferase splicing reporter, luminescence, 30-36 h; series mostly up to 46.1 µM; activation: at the top concentration
# Description: NIH Chemical Genomics Center [NCGC] NIH Molecular Libraries Probe Production centers Network [MLPCN] MLPCN Grant: R03 MH084179-01 Assay Submitter (PI): Elliot Androphy NCGC Assay Overview: Spinal muscular atrophy (SMA) is caused by insufficient levels of the survival motor neuron protein SMN. The SMN locus on chromosome 5q13 contains two inverted copies of SMN called SMN1 and SMN2 which are 99% identical at the amino acid level. SMN1 is a fully functional protein and SMN2 skips exon 7 90% of the time. Skipping of exon 7 produces non-functional protein product. 10% of the SMN2 protein includes exon 7 and is fully functional. In the SMA disease state, mutations in the SMN1 locus are the cause of the disease state. Because only 10% of SMN2 is of the fully functional form, it is not sufficient to overcome the deficiency produced by the loss of the SMN1 product. A therapy that either increase the amount of SMN2 product made or to increase the inclusion of exon 7 has been proposed for the treatment of SMA. We have designed an assay to identify small molecules that can increase the amount of functional SMN2 product by appending a luciferase reporter gene after the native SMN2 gene, such that inclusion of exon 7 in the expressed product places the luciferase sequence in frame, thus generating functional luciferase enzyme.
# NCGC Assay Protocol Summary: This screen utilizes a luciferase reporter gene assay, combining the promoter with the major portion of the native SMN2 cDNA (exons 1 -7, intron 8 , exon 8 fused to luciferase) stably expressed in HEK293 cells. Compounds that increase luciferase signal presumably enhance expression of the functional SMN2 splice variant. Passaging media contained DMEM w/ glutamax (+phenol red) 10% FCS, 1x pen/strep, 200 ug/ml hygro, 1x sodium pyruvate. Assay media contained DMEM w/ glutamax (-phenol red) 10% FCS, 1x pen strep, 1x pyruvate Sequence, Parameter, Value, Description (1) Cells, 5 uL, 2000 cells/well, 1536 TC treated White solid bottom plate (2) Time, 10-12 hours, 37C 5% CO2 (3) Compound, 23 nl, MLSMR Library (4) Control Compound, 23 nL, Sodium butyrate st 4.5mM (final) conc (5) Time, 30-36 hours, 37C 5% CO2 (6) Reagent, 3 ul, One Glo (TM) from Promega (7) Time, 5-15 minutes, Room temp (8) Detector, Viewlux: luminescent read, 60 second integration, high speed 2x binning Keywords: Spinal muscular atrophy, SMA, SMN2, high throughput screening, MLSMR, MLPCN, NIH Roadmap, qHTS and NCGC
SMILES,activation,Potency
N#C/C(=C\Nc1ccccc1SC(F)(F)F)c1nc(-c2ccc(Cl)cc2)cs1,-29.8% (inactive),
CCCSc1nnc2c(n1)OC(c1sccc1C)Nc1ccccc1-2 (configuration not stated),,2000 nM (active)
FC(F)(F)c1cccc(-c2nnc(-c3ccccc3)c(N3CCOCC3)n2)c1,-5.49% [at 9.48 µM] (inactive),
Cc1nnc(-c2ccccc2)[nH]c1=O,-2.84% [at 22.7 µM] (inactive),
OC[C@H]1O[C@@H](n2cnc3c(Nc4ccccc4)ncnc32)[C@H](O)[C@H]1O,,8910 nM (active)
O=C(Nc1nc(-c2ccc3ccccc3c2)cs1)C1CCN(S(=O)(=O)c2cccs2)CC1,-43.5% [at 22.7 µM] (inactive),
Nn1c(SCC(=O)NCCC2=CCCCC2)nnc1C1CCCCC1,9.87% (inactive),
O=C(Nc1cccnc1)/C(N=Nc1c(Cl)cccc1Cl)=C(\O)c1ccccc1,-12.1% (inactive),
Cc1ccc(-c2csc(N3CCC(NS(=O)(=O)c4ccc5c(c4)OCCO5)CC3)n2)cc1,-59.4% [at 22.7 µM] (inactive),
CCOc1ccc2nc(N3CCC(C(=O)N4CCN(c5ccccn5)CC4)CC3)sc2c1,-40.3% [at 22.7 µM] (inactive),
COc1ccc(-c2csc(N3CCC(C(N)=O)(N4CCCCC4)CC3)n2)cc1,-36.3% [at 22.7 µM] (inactive),
CCCSc1nnc(Sc2nnnn2-c2ccccc2)s1,-84.7% (inactive),
CCC(=O)n1nc(NCc2ccccc2OC)nc1NCc1ccccc1OC,-36.1% (inactive),
CCCCOC(C)n1cc(F)c(=O)[nH]c1=O (configuration not stated),-17.1% [at 22.7 µM] (inactive),
CC(/C=C/C(=O)NO)=C\[C@@H](C)C(=O)c1ccc(N(C)C)cc1,,1120 nM (active)
c1coc(CNc2ncnc3ccccc23)c1,-53.2% (inactive),
FC(F)C(F)(F)C1=CC(c2cccs2)=NCCN1,0.924% (inactive),
NC(=O)C1(N2CCCCC2)CCN(c2nc(-c3ccccc3)cs2)CC1,-7.38% [at 22.7 µM] (inactive),
c1ccc(-c2nnc(-c3ccccc3)c(-c3c[nH]c4ccccc34)n2)cc1,4.63% [at 22.7 µM] (inactive),
O=S(=O)(NC1CCCc2ccccc21)c1cnc[nH]1 (configuration not stated),-0.677% (inactive),
O=[N+]([O-])c1ccc(-c2nnc(-c3ccccc3)c(NCCCO)n2)cc1,23.6% [at 22.7 µM] (inactive),
Clc1nc(NCC2CCCO2)c2[nH]cnc2n1 (configuration not stated),-10.1% (inactive),
Clc1ccc(-c2nnc(-c3ccccc3)c(N3CCSCC3)n2)cc1,-1.83% [at 22.7 µM] (inactive),
Clc1nc(NCc2ccco2)c2[nH]cnc2n1,-44.5% (inactive),
Fc1ccc(Oc2nc(-c3ccccc3)nnc2C(F)(F)F)cc1,-16.3% [at 22.7 µM] (inactive),
c1coc(CNc2ncnc3nc[nH]c23)c1,6.63% (inactive),
COc1nc(-c2ccccc2)nnc1-c1ccccc1,,2510 nM (active)
